# Assay outcomes deposited in PubChem by National Center for Advancing Translational Sciences (NCATS).
# D1 agonist = activates the human D1 dopamine receptor; P21728; HEK293 T-REx D1 cells, calcium flux, agonist mode; activation, % at 2 µM; actives 1% (n = 360,000); in the data active means activation above about 30%
#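 Agonism was scored from calcium flux recorded over 180 s (1 read/s) after pintool compound addition, following a 10-cycle baseline. Cells were inducible force-coupled HEK293 TREx D1, plated overnight at 30 C and loaded with no-wash calcium dye.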
# D1 antag = blocks dopamine activation of the human D1 receptor. activity change, negative = inhibition, % at 10 µM. actives 3.2% (n = 360,000). HEK293 TREx D1 cells, calcium flux, dopamine EC80; hits give low values. P21728; in the data active means activity change below about -30%
#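 Compound effects on dopamine-evoked calcium signalling were measured in tetracycline-induced HEK293 Trex D1 cells. Dopamine at EC80 followed a 180 s compound pre-read, and fluorescence was tracked kinetically for 180 s more.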
# D1 potentiator = enhances dopamine response at the human D1 receptor; P21728; AID 504651; HEK293 TREx D1 cells, calcium flux, dopamine EC20 potentiation; actives 0.036% (n = 360,000); potentiation, % at 10 µM; in the data active means potentiation above about 30%
# DRD3 antagonist = D3 dopamine receptor (human) antagonism | max response, negative = inhibition, % | D3R cells, DiscoveRx beta-arrestin luminescence, antagonist mode; hits give low values | actives 2.5% (n = 360,000) | P35462; in the data active means max response below about -50%; inconclusive means no clear call, values can overlap the other calls
# Target sequence (P35462 whole entry, looked up): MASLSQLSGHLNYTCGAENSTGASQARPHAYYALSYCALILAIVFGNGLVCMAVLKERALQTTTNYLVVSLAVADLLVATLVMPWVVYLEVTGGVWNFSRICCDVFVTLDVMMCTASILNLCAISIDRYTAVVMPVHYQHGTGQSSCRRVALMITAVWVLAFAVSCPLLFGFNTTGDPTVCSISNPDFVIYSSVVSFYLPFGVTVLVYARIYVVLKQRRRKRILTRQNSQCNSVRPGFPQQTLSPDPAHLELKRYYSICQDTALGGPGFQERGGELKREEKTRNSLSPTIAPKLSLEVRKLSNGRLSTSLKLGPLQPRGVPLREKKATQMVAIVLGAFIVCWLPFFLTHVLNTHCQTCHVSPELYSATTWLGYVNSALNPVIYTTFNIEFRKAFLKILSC
#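 Cells plated overnight at 1500 cells/well, then exposed to library compounds with dopamine controls for 90 minutes at 37 degrees C. DiscoveRx reagent added for 30–60 minutes at room temperature; luminescence read, quantitative HTS format.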
# DRD3 agonist = activates the human D3 dopamine receptor. P35462. D3R DiscoveRx beta-arrestin cells, luminescence, 90 min. actives 0.58% (n = 410,000). max activation, %; in the data active means max activation above about 30%
#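 Agonist-mode cell screen: cells plated at 1500/well and incubated overnight at 37 °C, then exposed to library compounds for 90 min at 37 °C. Detection reagent was added for 30–60 min at room temperature, and luminescence was read.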
# A number is an active result; - = inactive; ? = inconclusive; . = no result shown; ! = a repeat was not active. Compounds with a hit are over-represented: about 6.1% of the library has one in this group of screens.
SMILES,D1 agonist,D1 antag,D1 potentiator,DRD3 antagonist,DRD3 agonist
Cn1c(=O)oc2cc(S(=O)(=O)NCCN3CCN(c4ccccc4F)CC3)ccc21,-,-75,-,-54,-
COc1ccc(CNC(=O)Cc2csc(Nc3nc(=S)[nH]c4ccccc34)n2)cc1,-,-,-,?,-
CCOC(=O)C1CCCN(S(=O)(=O)c2ccc3[nH]c(=O)ccc3c2)C1 (stereo unspecified),-,-,-,.,-
COC(=O)c1ccccc1NC(=O)COC(=O)CO/N=C(\C)c1ccc2c(c1)OCO2,-,-31,-,-,-
O=S(=O)(NCC(c1cccs1)S(=O)(=O)c1ccccc1)c1ccccc1 (stereo unspecified),-,.,-,.,-
COc1ccc2c(c1)/C(=N/N1C(=O)c3ccccc3C1=O)C(=O)N2,-,-,-,.,.
Cc1ccc(CNC(=O)c2ccc(Cn3nc(C)c(Cl)c3C)o2)cc1,-,-,-,-53.2,-
O=C(N/N=C/c1cccc([N+](=O)[O-])c1)c1cccs1,-,-,-,-,-
OC(c1cc(C(F)(F)F)nc2c(Cl)cc(Cl)cc12)C1CCCCN1 (stereo unspecified),32,-,-,-,-
CC(C)[C@H](NC(=O)OCc1ccccc1)C(=O)OCC(=O)N1CCN(c2ccc(F)cc2)CC1,-,-65,-,-,-
COC(=O)c1cc(Cl)c(NC(=O)C(C)C)cc1OC,-,-,-,-,-
COc1cc(OC)cc(C(=O)OCC(=O)Nc2nnc(-c3ccccc3)o2)c1,.,.,.,-,-
O=C(Cn1c(=O)n(Cc2ccco2)c(=O)c2ccccc21)Nc1ccc(Cl)cc1Cl,-,-,-,.,-
CCc1ccccc1NC(=O)Cn1nc(CC)n2c(cc3sccc32)c1=O,-,-,-,.,-
c1ccc(SCCOCCn2cncn2)cc1,-,-,-,-,-
CN=C1C=CC(=C(c2ccc(N(C)C)cc2)c2ccc(N(C)C)cc2)C=C1,.,.,.,.,-
COc1cc(NC(=O)Cn2c(C)cc(C)c(C#N)c2=O)cc(OC)c1,-,-,-,.,-
CN(C)S(=O)(=O)N1CCN(CC(O)COc2ccc3cc(Br)ccc3c2)CC1 (stereo unspecified),-,-49,-,-,-
COc1ccc(CC(=O)NC(C)CCc2ccccc2)cc1OC (stereo unspecified),-,-,-,-,-
Cc1cc(NS(=O)(=O)c2ccc(NC(=O)/C=C/c3ccc(C)o3)cc2)nc(C)n1,-,-,-,-,-
Cn1c(C(=O)N2CCN(c3ccc(Cl)cc3)CC2)cc2c(=O)[nH]c3ccccc3c21,-,-,-,-,-
COc1ccc(CCC(=O)NC2CC(=O)N(c3ccc(C)cc3)C2)cc1 (stereo unspecified),-,.,-,.,71
O=C(Cn1cc(C(F)(F)F)ccc1=O)NC1CCCC1,-,-44.5,-,-,-
CSCc1ccc(C(=O)NCCSc2ccc(Br)cc2)cc1,-,-36.8,-,-,-
O=C(CNC(=S)N(Cc1ccccc1)Cc1ccccc1F)NCc1ccccc1,-,-,-,-,-
SMILES,D1 agonist,D1 antag,D1 potentiator,DRD3 antagonist,DRD3 agonist
CC1CCN(CCCCOc2ccc(C(=O)c3ccccc3)cc2)CC1,-,-,-,-75,-
Cc1ccc(C)c(Cc2c(C)nc3c(C(=O)N4CCOCC4)cnn3c2C)c1,-,-,-,-,31
CC(C)(C)OC(=O)N1CCC(c2c(C(=O)NCCN3CCOCC3)cnn2-c2ccc(F)cc2F)CC1,-,-,-,.,-
Cc1cc(C)cc(C(=O)n2nc(C)c(S(=O)(=O)N3CCOCC3)c2C)c1,-,-,-,.,-
CCOC(=O)c1sc(NC(=O)c2cc(-c3ccccc3C)nc3ccccc23)c(C#N)c1C,-,-,-,-,33.2
CCOC(=O)c1c(C)[nH]c(C)c1C(=O)COC(=O)/C=C/c1ccc(OC(F)F)cc1,-,-,33.2,-,-
Cc1ccc(NC(=O)c2cc([N+](=O)[O-])ccc2N2CCOCC2)cc1C,-,-30,-,?,-
CCN(CC)CCNC(=O)c1sc2nc(C)cc(C)c2c1-n1cccc1,-,-,-,.,-
COc1ccc(Cl)cc1NC(=O)COC(=O)CCCN1C(=O)c2ccccc2C1=O,-,-33,-,-,-
CNc1nc(Oc2ccc(=O)n(C)n2)nc(N2CCOCC2)n1,-,-30.6!,-,-,-
COc1cccc(C2CC(=O)Nc3c2c(=O)nc2c(C)cccn32)c1 (stereo unspecified),-,-,-,.,-
CCC(NC(=O)c1cc(COc2c(F)cccc2F)on1)c1ccncc1 (stereo unspecified),-,-,-,-,-
CCN(CC)S(=O)(=O)c1ccc(Cl)c(NC(=O)COc2ccc(OC)cc2)c1,-,-31,-,-,-
CCN(C[C@H]1N[C@@](Cc2ccccc2)(C(=O)OC)[C@H]2C(=O)N(Cc3ccccc3)C(=O)[C@@H]12)C(=O)C1CCCCC1,.,.,.,-57,-
O=C(C1CCCN(Cc2cccc(F)c2)C1)N1CCCCC1 (stereo unspecified),-,-,-,-73,-
Cc1ccc(O)c(NC(=O)CCSc2nc(-c3ccco3)cc(C(F)(F)F)n2)c1,-,-,-,.,-
CCCN1CCN(c2ncc3c(n2)CCN(Cc2ccc(OC)c(OC)c2OC)C3)CC1,-,-,-,.,-
COCCC1CCCCN1C(=O)c1cc(COc2cccc(C(C)=O)c2)on1 (stereo unspecified),-,-49,-,-,-
COc1ccc(OCC(=O)Nc2ccc3c(c2)nc(CCN2CCC(C)CC2)n3C)cc1,-,-,-,?,-
O=[N+]([O-])c1cccc(NC(=S)Nc2nc(-c3ccc(Cl)cc3Cl)cs2)c1,-,-31,-,.,.
O=C(CCCCn1c(=O)[nH]c2ccsc2c1=O)N1CCN(c2cccc(Cl)c2)CC1,-,-36,-,.,-
CCc1ccc(-c2nn(CC(=O)NCc3ccccc3)c3c2cnc2ccc(C)cc23)cc1,-,-,-,.,-
Cc1cccc2sc(NNC(=O)c3cc(-c4cccs4)nc4ccccc34)nc12,-,-,-,-,46
COc1ccc(-c2[nH]c(-c3ccc(Cl)cc3)nc2SCC(=O)Nc2nccs2)cc1,-,-31.7,-,?,-
COC(=O)c1ccc(N2CCN(C(=O)c3ccccc3)CC2)c(NC(C)=O)c1,-,-30.6,-,-,-
SMILES,D1 agonist,D1 antag,D1 potentiator,DRD3 antagonist,DRD3 agonist
CC(C)c1ccc(O)c(NC(=S)NC(=O)c2ccc3c(c2)OCO3)c1,-,-66,-,?,-
S=C(NCc1ccccc1)NCc1ccccc1,-,-52,-,-,-
O=C(NCc1ccncc1)/C(=N/O)c1ccccc1,-,-,-,-53.3,-
Cn1c(N)c(C(=O)COC(=O)c2ccccc2C(=O)c2ccc(Cl)c([N+](=O)[O-])c2)c(=O)n(C)c1=O,.,.,.,-96.6,-
CN(C)c1ccc(NC(=O)Nc2ccc3snnc3c2)cc1,-,-48,-,?,-
O=S(=O)(NCc1ccc(C(F)(F)F)cc1)c1ccc(-n2cnnn2)cc1,-,-39,-,-,-
O=C1/C(=C/c2ccccc2)SC(=S)N1C1CCS(=O)(=O)C1 (stereo unspecified),-,-46,-,-,-
